Out of some 310,000 compounds screened, about 1,200 (0.39%) were called active. Only a sample is shown. Potency and affinity values are given separately. Values without a mark were called inactive. How the calls were made is not given here.

The inhibition is the drop in the measured response relative to a control, in per cent.

In the assay the target is Large T antigen (Simian virus 40) (UniProt P03070). The assay can be described thus: SV40 large T antigen inhibitors, biochemical (AID 1903). The following applies: SV40 large T antigen ATPase/helicase inhibition assay; at 20 µM; active compounds read high.
Sequence of Large T antigen (Simian virus 40) (P03070 whole entry, looked up): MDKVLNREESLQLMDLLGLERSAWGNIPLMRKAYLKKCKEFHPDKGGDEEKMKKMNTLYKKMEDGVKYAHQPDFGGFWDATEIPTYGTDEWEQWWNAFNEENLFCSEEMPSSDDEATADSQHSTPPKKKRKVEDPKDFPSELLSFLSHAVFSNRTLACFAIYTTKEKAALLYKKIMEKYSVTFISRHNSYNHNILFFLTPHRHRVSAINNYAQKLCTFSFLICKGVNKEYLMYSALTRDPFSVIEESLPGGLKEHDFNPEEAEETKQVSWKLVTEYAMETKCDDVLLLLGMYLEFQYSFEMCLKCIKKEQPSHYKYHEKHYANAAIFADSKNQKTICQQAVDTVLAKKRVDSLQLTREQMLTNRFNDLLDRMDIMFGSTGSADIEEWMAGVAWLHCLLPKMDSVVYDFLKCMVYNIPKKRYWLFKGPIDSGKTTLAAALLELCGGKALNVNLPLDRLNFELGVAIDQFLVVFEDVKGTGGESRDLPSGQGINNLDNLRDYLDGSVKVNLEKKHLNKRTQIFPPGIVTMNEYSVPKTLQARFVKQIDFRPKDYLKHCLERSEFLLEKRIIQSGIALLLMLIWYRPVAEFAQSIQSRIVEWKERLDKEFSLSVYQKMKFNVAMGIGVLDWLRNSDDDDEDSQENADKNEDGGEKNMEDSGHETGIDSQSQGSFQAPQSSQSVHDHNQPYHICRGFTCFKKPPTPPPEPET
In the case of `Cc1nc2cc(-c3sccc3-n3cccc3)nn2c(C)c1C`, the inhibition was 5.6%.
For `Cc1ccc(NS(=O)(=O)c2ccc(CCC(=O)NCc3cccnc3)cc2)cc1`, the inhibition is 7.61%.
With `COC(=O)c1ccc(COc2cccc3c2CCN(Cc2ccccc2)C3=O)o1` the figure was 4.93%; with `Brc1ccc2[nH]c3c(NCc4ccccn4)ncnc3c2c1`, 4.68%.
With `O=C(Nc1ccccc1)N(Cc1ccccc1)C1=NCCS1` the figure was 5.16%; with `O=C(O)COc1ccccc1/C=N/NC(=O)CN1CCN(Cc2ccccc2Cl)CC1`, 2.27%; with `CCOC(=O)c1c(NC(=O)/C=C/C(=O)O)sc(C)c1-c1ccc(Cl)cc1`, 47.5%.
Regarding `CCOC(=O)c1c(NC(=O)/C=C\C(=O)O)sc(C)c1-c1ccccc1`, the inhibition was 12.2%.
As for `CC(C)c1ccc(Nc2nc(Cl)nc(NCc3ccco3)n2)cc1`, the figure is 23.9%; as for `OCCNc1nc(Cl)nc(NCc2ccco2)n1`, 3.58%.
On to `CCOC(=O)CNc1c(-c2ccccc2)nc2ccc(Cl)cn12`, for which the inhibition was 13.6%.
For the molecule `Cc1ccc2[nH]c(=O)c(-c3nc4ccccn4c3NCc3ccco3)cc2c1`, the inhibition was 26%.
On to `CCOC(=O)CNc1c(-c2ccc(OC)cc2)nc2ccc(Cl)cn12`, for which the inhibition is 19.4%.
With `CCOC(=O)CNc1c(-c2ccc(Cl)cc2)nc2cnccn12` the figure was 14.1%.
As for `COCCNc1c(-c2ccc(O)cc2)nc2ccc(Cl)cn12`, the figure is 25.7%; as for `O=C(Nc1c(-c2ccccc2)nc2ccccn12)c1ccco1`, 19.3%; as for `Cc1ccc(CCNC(=O)C2CCCN(S(=O)(=O)c3cccc4nsnc34)C2)cc1` (stereo unspecified), 4.61%.
In the case of `CN(C)/C=C/C(=O)c1ccc(Cl)c([N+](=O)[O-])c1`, the inhibition was 11.3%.
With `Cc1ccc(-n2nnnc2SCC(=O)Nc2ccc(N3CCN(C)CC3)cc2)c(C)c1` the figure was 17.6%; with `COc1ccc2[nH]cc(C(=O)CN3CCCCC3)c2c1`, 20.3%; with `O=C(NCCC1=CCCCC1)Nc1ccc2nsnc2c1`, -1.37%.
With `Cn1c(N)c(C(=O)COC(=O)c2ccc(S(=O)(=O)N3CCCCC3)cc2)c(=O)n(C)c1=O` the figure was 2.82%; with `CCc1noc(C)c1C(=O)Nc1nnc(C2CCCCC2)s1`, 16%; with `COC(=O)c1c([N+](=O)[O-])c(OC)c(OC)c(OC)c1[N+](=O)[O-]`, 2.68%.
As for `COC(=O)[C@H](CCSC)NS(=O)(=O)c1ccccc1Br`, the figure is 24.3%.
As for `Cc1cccc(NC(=O)c2ccc(NC(=O)CC3SC(N4CCCC4)=NC3=O)cc2)n1` (stereo unspecified), the inhibition is 12.5%.
As for `CC1CCCN(S(=O)(=O)c2ccc(CN3C(=O)c4cccnc4C3=O)cc2)C1` (stereo unspecified), the figure is 9.07%.
With `CCc1ccc(N2NC(=O)/C(=C/C=C/c3ccco3)C2=O)cc1`, the inhibition was 22.1%.
For `CCN1C(=O)/C(=C\c2ccco2)C(C(=O)OC)=C1C`, the inhibition is 8.18%.
Take `O=C1NN(c2ccc(F)cc2)C(=O)/C1=C\C=C\c1ccco1`: the inhibition was 19.7%.
As for `CC(C)CN1C(=O)/C(=C/c2ccco2)NC1=S`, the figure is 19.9%; as for `Cc1cccc(N=C2NC(=O)/C(=C/C=C/c3ccco3)S2)c1C`, 5.68%.
Regarding `CCCCn1c(N)c(N(CC)C(=O)/C=C/c2ccco2)c(=O)[nH]c1=O`, the inhibition was 5.15%.
With `Cc1csc2nc(CSc3nc4ccccc4o3)c(Br)n12` the figure was 1.48%; with `Cc1c[n+]([O-])n(-c2ccc(C(=O)O)cc2)n1`, 2.23%; with `O=C(c1cc(=O)c2ccccc2o1)N1CCN(c2cccc(Cl)c2)CC1`, 8.8%.
Consider `CC(=O)c1cccc(NS(=O)(=O)N2CCOCC2)c1`, for which the inhibition was 9.29%.
As for `O=C(CCCc1ccccc1)Nc1cccnc1Cl`, the figure is 10%; as for `O=C(c1c(Cl)cccc1Cl)N1CCN(c2cccc3[nH]ccc23)CC1`, 23.6%; as for `O=[N+]([O-])c1cccc(CN2CCN(c3cccc4[nH]ccc34)CC2)c1`, 27.1%.
As for `Cc1ccc(S(=O)(=O)N2CCC(C(=O)NNC(=O)c3ccc(F)cc3)CC2)cc1`, the figure is 7.95%.
Turning to `Cc1ccc(C)c(CSc2nnc(-c3ccccn3)n2N)c1`, the inhibition was 4.69%.
As for `CCSc1nnc2n(-c3ccc(OC)cc3)c(=O)c3c4c(sc3n12)CCCC4`, the figure is 2.78%; as for `COc1ccc(-n2c(=O)c3c4c(sc3n3c(=S)[nH]nc23)CCCC4)cc1`, 2.8%; as for `Cc1cccc(-n2c(=O)c3c4c(sc3n3c(=S)[nH]nc23)CCC4)c1`, 34.1%.
As for `CSc1nnc2n(-c3ccccc3)c(=O)c3c4c(sc3n12)CCC4`, the inhibition was 3.42%.
Take `Cc1nnc2n(-c3ccccc3)c(=O)c3c4c(sc3n12)CCCC4`: the inhibition is 4.53%.
With `COc1ccccc1-n1c(=O)c2c3c(sc2n2c(=S)[nH]nc12)CCC3` the figure was 30.3%; with `COc1ccccc1C1(O)C(=O)Nc2ccc(C)cc21` (stereo unspecified), 9.43%; with `CS(=O)(=O)N1CCN(c2ncnc3c2cnn3-c2ccccc2)CC1`, 1.55%.
With `CC1=CC(=C(C#N)C#N)C=C(C)N1CCN1CCN(C(=O)Nc2ccc(Cl)c(Cl)c2)CC1` the figure was 3.99%; with `Cc1cc(/C=C2/NC(=O)NC2=O)c(C)n1-c1sc2c(c1C#N)CCCC2`, 17.3%.
With `Cc1ccc(C)n1-c1sc2c(c1C#N)CCCC2` the figure was 7.49%.
`CCOC(=O)N1CCC(N2CCN(S(=O)(=O)c3ccc(OC)cc3)CC2)CC1`: the inhibition is 4.73%.
With `COc1ccc(OC)c(-n2c(SCC(=O)Nc3cc(C)on3)nnc2-c2c[nH]c3ccccc23)c1` the figure was -1.81%; with `CCN1CC2([N+](=O)[O-])CC=C(OC)C([N+](=O)[O-])(C1)C2` (stereo unspecified), -0.47%.
With `N#CCn1c(Cc2ccccc2)nc2ccccc2c1=O` the figure was 10.6%.
As for `CN(C)Cc1nc2ccccc2c(=O)n1CC#N`, the figure is 8.3%.
In the case of `O=Cc1cn(-c2ccccc2)nc1-c1ccc(F)cc1`, the inhibition was 3.65%.
`Cc1ccc2c(c1)N(C(=O)CCC(=O)N1CCCCC1)CCO2`: the inhibition was 9.22%.
As for `N#Cc1c(-c2ccccc2)cc(-c2ccccc2)[nH]c1=O`, the figure is -4.42%.
Take `N#Cc1c(-c2cccc(Br)c2)cc(-c2ccco2)[nH]c1=O`: the inhibition was 4.79%.
As to `COc1ccc(-c2cc(-c3ccco3)[nH]c(=O)c2C#N)cc1`, the inhibition was 33.2%.
As for `COc1ccc(-c2cc(-c3ccco3)[nH]c(=O)c2C#N)cc1OC`, the figure is 33.5%; as for `O=C(NCCN1CCCCCC1)C1CCC(CNS(=O)(=O)c2cccc3cccnc23)CC1` (stereo unspecified), 10.5%; as for `CCCN1CCN(CCCNC(=O)CCN2C(=O)COc3ccccc32)CC1`, 15.1%.
In the case of `COc1ccc(CCNC(=O)Cn2cnc3scc(-c4ccccc4)c3c2=O)cc1OC`, the inhibition was 5.46%.
As for `Cn1nc(C(=O)Nc2ccc(S(=O)(=O)N3CCCC3)cc2)ccc1=O`, the figure is 0.66%; as for `Cc1ccc(C(=O)Nc2ccncc2)cc1[N+](=O)[O-]`, 13%; as for `Nc1n[nH]c(N)c1N=Nc1ccc(F)cc1`, 13.8%.
With `Cc1ccc(N=Nc2c(N)n[nH]c2N)cc1`, the inhibition is 25%.
As for `COc1cc2[nH]c3c(=O)n4c(nc3c2cc1OC)SCCC4`, the inhibition is 7.73%.
With `Cc1cccc(NNC(=O)C2CCC2)c1` the figure was 10.2%.
With `N#Cc1c(NC(=O)/C=C/c2ccco2)sc2c1CCCC2` the figure was 11.5%.
Take `N#Cc1c(NC(=O)c2ccco2)sc2c1CCC2`: the inhibition is 28.5%.
With `O=C(CCc1nnc2ccc(NCc3ccco3)nn12)Nc1ccccc1F` the figure was 14.6%; with `CCN(c1ccccc1)S(=O)(=O)c1cccc(C(=O)NCC(c2ccco2)N2CCCC2)c1` (stereo unspecified), 20.1%.
As for `O=S1(=O)N=C(Nc2ccc(N3CCOCC3)cc2)c2ccccc21`, the figure is 7.37%.
Take `CCN(CC)S(=O)(=O)c1ccc(NC2=NS(=O)(=O)c3ccccc32)cc1`: the inhibition is 5.33%.
As for `CN(C)CCOC(=O)C12CC3(C)CC(C)(CC(C)(C3)C1)C2`, the figure is 20.7%.
With `COc1cc(/C=C2\S/C(=N/S(=O)(=O)c3ccccc3)NC2=O)c([N+](=O)[O-])cc1OC` the figure was 23%.
For `COc1ccc(S(=O)(=O)/N=C2/NC(=O)/C(=C\c3cc(OC)c(OC)cc3[N+](=O)[O-])S2)cc1`, the inhibition was 31.5%.
`Cc1ccnc(NC(c2ccccc2O)c2oc(CO)cc(=O)c2O)c1` (stereo unspecified): the inhibition was 13.4%.
As for `COc1cccc(CN2CCN(Cc3nc4c(s3)CCCC4)CC2CCO)c1` (stereo unspecified), the figure is 7.56%.
With `N#Cc1ccc(Oc2ccc(S(=O)(=O)N3CCOCC3)cn2)cc1` the figure was 8.88%.
In the case of `O=C1Nc2ccccc2/C1=C/c1ccccc1Cl`, the inhibition was 4.98%.
As for `O=C1NC(=O)/C(=C/c2ccccc2Cl)N1`, the figure is 2.2%; as for `O=C1CCC(C(=O)OCC(=O)c2ccccc2)N1` (stereo unspecified), -3.04%; as for `Cc1ccc([C@@H]2[C@@H]3C(=O)N(C)C(=O)[C@@H]3[C@]3(C)C(=O)N(Cc4ccccn4)CC(=O)N23)o1`, 21.8%.
As for `CC1=Nc2cccc3cccc(c23)N1`, the figure is 14.5%.
With `CC(C)C1=Nc2cccc3cccc(c23)N1` the figure was 31.8%; with `NS(=O)(=O)c1ccc(CNS(=O)(=O)c2ccc3ccccc3c2)cc1`, 8.92%; with `O=S1(=O)N=C(N(CCO)/N=C/c2ccccc2)c2ccccc21`, -0.93%.
In the case of `CC(=O)Nc1ccc2c(c1)CCc1ccccc1-2`, the inhibition is 2.87%.
As for `O=C(O)CCCc1ccc2c(c1)CCc1ccccc1-2`, the figure is 4.11%; as for `CCCCNC(=S)NNC(=O)c1c(Cl)c(C)nn1C`, 13.2%.

Values taken from PubChem BioAssay AID1903 (Southern Research Specialized Biocontainment Screening …, 2009).
